Laboratory results as given in PubChem BioAssay AID1259343 (VanderVen Lab, College of Veterinary Medicine, Cornell …, 2017).
Screen size: about 6,200 compounds; about 2,900 (47%) were called active. The set was probably picked from earlier hits. The list shows a part of the results. Unmarked numbers belong to inactive results. No stated cut-off is given here; in the data, active means inhibition above about 50%; inactive means the rest.

assay: Mycobacterium tuberculosis growth inhibition, primary screen (AID 1259343); settings: inhibition: at 10 µM, hits give high values; outcome: 10 uM

Row | Structure (SMILES) | inhibition
1 | Cc1cc(C(=O)Nc2ccc(C(C)C)cc2)c(C)o1 | 61.2% (active)
2 | OCCc1ccc(-c2noc(C3CCC3)n2)cc1 | 40.7%
3 | O=C(O)CCc1ncc(-c2ccc(Cl)cc2)o1 | 90.3% (active)
4 | O=C(COc1ccc(F)cc1Br)NCCOc1ccc(Cl)cc1 | 77.7% (active)
5 | OC(c1cn2cc(-c3ccc(F)cc3)nc2s1)(C(F)(F)F)C(F)(F)F | 15.3%
6 | CCOC(=O)c1ccc(N2CN=c3sc(=Cc4ccccc4)c(=O)n3C2)cc1 | 88.9% (active)
7 | c1ccc(CCCc2nnnn2CC2CCOC2)cc1 (stereo unspecified) | 65.2% (active)
8 | Brc1ccc(-n2nc(-c3ccccc3)n[n+]2-c2nnn[n-]2)cc1 | 49.9%
9 | O=C(COc1ccc(Cl)c2ccccc12)NCC(F)(F)F | 17.8%
10 | Cc1nc(CSCC(=O)Nc2ccc(C)c(Cl)c2)no1 | 39.4%
11 | CC(C)=CCc1c(O)ccc(C(=O)Cc2ccccc2)c1O | 59.8% (active)
12 | COc1cccc(C(=O)Nc2cc(C3CC3)nn2-c2nc(C)cc(=O)[nH]2)c1OC | 99.8% (active)
13 | O=C(Nc1ccc(Cl)c(Cl)c1)Nc1ccc(I)cc1F | -10.8%
14 | Cc1ccc(OCC(O)Cn2c(C)cc(=O)n3ncnc23)cc1 (stereo unspecified) | -1.37%
15 | CSC(Nc1ccc(Br)cc1)=C(C#N)C#N | 101% (active)
16 | O=C(C=Cc1cccs1)NC12CC3CC(CC(C3)C1)C2 | inactive
17 | Oc1ccc(Cl)cc1Sc1cc(Cl)ccc1O | 101% (active)
18 | CC(C(=O)O)c1ccc2c(c1)[nH]c1ccc(Cl)cc12 (stereo unspecified) | 86% (active)
19 | O=C(NN=Cc1ccc(F)cc1)c1cc(C23CC4CC(CC(C4)C2)C3)[nH]n1 | 10.7%
20 | CCOc1ccc(OCCCOc2ccc(C)cc2)cc1 | -3.92%
21 | COc1c(Br)cc(Cl)cc1NCc1c(C)noc1C | 14%
22 | CC1CCc2nc(NC(=O)C3CCN(c4ncccn4)CC3)sc2C1 (stereo unspecified) | 90.3% (active)

Row | Structure (SMILES) | inhibition
23 | CCCc1nnc(-c2cc3ccccc3n2C)o1 | 69% (active)
24 | Cc1c(C(=O)NC2CCCCC2)oc2ccccc12 | 90.9% (active)
25 | O=C(c1cc(COc2ccc(-n3cncn3)cc2)on1)N1CCCCO1 | inactive
26 | C=CCc1ccc(OCCOc2ccc(F)cc2)c(OC)c1 | -4.29%
27 | c1ccc(-c2nc3c(NC4CCCCC4)nccc3[nH]2)cc1 | 76.1% (active)
28 | CC(C)(C)c1ccc(C2=NC(=Cc3ccc4c(c3)OCO4)C(=O)O2)cc1 | -19.9%
29 | O[N+]1=CC=CCC1=S.On1ccccc1=S.[Zn] | 102% (active)
30 | Cc1n[nH]c(C)c1CCCCCCOc1ccc(F)cc1 | 87.3% (active)
31 | Clc1ccc(C2CN(Cc3cc(-c4ccccn4)no3)CCO2)cc1Cl (stereo unspecified) | 21%
32 | CN=c1scc(-c2cccc(Br)c2)n1N=Cc1ccccc1F | -6.53%
33 | CCN1CCN(C(C)CNc2nc3ccccc3s2)CC1 (stereo unspecified) | -41.8%
34 | Cc1cccc(C(=O)O)c1O | 23.2%
35 | Cc1ccc(CN(C)C(=O)c2cc(C(C)C)[nH]n2)o1 | 69.9% (active)
36 | Cc1cccc(-c2ccc(CNC(=O)c3ccc(=O)n(C)n3)cc2)c1 | 55.3% (active)
37 | CCOC(=O)C1(Cc2cccc(OC)c2)CCN(CC#Cc2ccccc2)CC1 | 28.5%
38 | Cc1nnc(N2C(=N)S/C(=C\c3c(-c4ccccc4)n(C)c4ccccc34)C2=O)s1 | 23.3%
39 | O=C(Nc1nccs1)C1CCN(c2ccc(C(F)(F)F)cn2)CC1 | 18.4%
40 | O=c1ccn(CCOc2cc(Cl)cc(Cl)c2)c(Cl)c1 | 53.2% (active)
41 | OC(C#Cc1ccccc1)C#CC(O)(c1ccccc1)c1ccccc1 (stereo unspecified) | -2.57%
42 | Cc1c(-c2cccc(NC(=O)Nc3ccccc3)c2)nc2ncccn12 | 18.8%
43 | Cc1ccc(-c2nc3c(NCc4cccc(N(C)C)c4)nccc3[nH]2)cc1 | 65.2% (active)
44 | CN=c1scc(-c2ccccc2F)n1N=Cc1ccccc1 | -1.69%

Row | Structure (SMILES) | inhibition
45 | CN(Cc1ccc(Br)s1)C(=O)c1ccccc1O | 89.5% (active)
46 | CCOC(=O)CSc1nnc(CNc2ccc(C)c(Cl)c2)n1C | 94.2% (active)
47 | COCc1nc(NCCC2=CCCCC2)c2cnn(C)c2n1 | -33.4%
48 | Cc1cc(N2CCNCC2)nc(-c2cccc(C(F)(F)F)c2)n1 | 94.4% (active)
49 | Cc1cc(I)ccc1N | 83.3% (active)
50 | COc1ccc(Cc2n[nH]c(=S)o2)cc1 | 101% (active)
51 | COC(=O)c1sccc1S(=O)(=O)Nc1cc(C)ccc1OC | 54.2% (active)
52 | COc1ccc2c(c1OC)C(=O)OC2Nc1ccc(I)cc1 (stereo unspecified) | 72.8% (active)
53 | CC1CCc2onc(C(=O)Nc3nc4ccccc4n3C)c2C1 (stereo unspecified) | 7%
54 | OCC1(Cc2ccccc2)CCCN(Cc2ccc(-c3ccco3)cc2)C1 (stereo unspecified) | inactive
55 | Cc1ccc(C(=O)c2ccc(CC(=O)O)n2C)cc1 | 52.8% (active)
56 | CN(Cc1nc2ccccc2s1)C(=O)CCc1nnc(CCc2c[nH]c3ccccc23)o1 | 22.7%
57 | CCOc1ccc(OCCCOc2ccccc2Br)cc1 | 95.2% (active)
58 | Cc1ccc(C2=CCN(Cc3nc4ccsc4c(=O)[nH]3)CC2)cc1 | 94.7% (active)
59 | c1cc2c(c(-c3cccc4[nH]ccc34)c1)CCNC2 | 73.2% (active)
60 | COc1cc(N(C)CCC(O)c2ccccc2)ncn1 (stereo unspecified) | -15.6%
61 | CC(NC(=O)c1ccc(-c2cccc(Cl)c2)s1)C(C)(C)C (stereo unspecified) | 50% (active)
62 | CCCc1cc(=O)[nH]c(-n2nc(C)cc2NC(=O)C(C)(C)Oc2ccc(Cl)cc2)n1 | 2.87%
63 | O=C(Nn1cnc2ccccc21)c1ccccc1SC1CCS(=O)(=O)C1 (stereo unspecified) | -8.68%
64 | Fc1ccc(CN2CCN(c3cc(Oc4ccc(F)cc4Cl)ncn3)CC2)cc1 | 39.7%
65 | CN(C)CCCOc1ccc(-c2nnc3ccc(-c4cccc(Oc5ccccc5)c4)cn23)cc1 | 66.5% (active)
66 | Cc1ccc(OCC(=O)Nc2cc(-c3ccco3)nn2-c2nc(C)c(C)c(=O)[nH]2)cc1 | 101% (active)
